Assay results from PubChem BioAssay (EPA / NIEHS).
More than one record can exist for a structure, and the calls need not agree. Active and inactive are the calls of the source. Rule for the calls: active = hit-call score of the fitted dose curve at least 0.9, where 1 is the maximum; inactive = score below 0.9.

Legend:
[1] = APR_HepG2_P-H2AX_72hr: Apredica 72-hour HepG2 Assay for H2AX Phosphorylation (AID 2282916); settings: imaging, actives raise or lower the signal;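 note: phospho-histone H2A.x immunostain intensity per cell marking DNA damage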
Procedure, shortened: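 Following 72 hr treatment with 0.39–200 uM compound, HepG2 cells were formaldehyde-fixed, permeabilized and stained for phospho-H2A.x; signal was measured by high-content imaging and fitted bidirectionally against DMSO controls.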

[2] = APR_HepG2_MitoticArrest_72hr: Apredica 72-hour HepG2 Assay for Mitotic Arrest (AID 2282918); settings: high-content imaging, actives raise or lower the signal
Procedure, shortened: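 HepG2 cells were exposed for 72 hr to compound at 0.39–200 uM (10 concentrations, duplicate) in 0.5% v/v DMSO, fixed in 3.7% formaldehyde, immunostained for phospho-histone H3 with Hoechst 33342 and imaged by high-content fluorescence; bidirectional fits versus DMSO.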

[3] = APR_HepG2_MicrotubuleCSK_72hr: Apredica 72-hour HepG2 Assay for Microtubule CSK Stabilty (AID 2282919); settings: HepG2 microtubule cytoskeleton, high-content imaging, actives raise or lower the signal
Procedure, shortened: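 HepG2 cells were exposed 72 hr to compound at 0.39–200 uM in duplicate (0.5% DMSO final), then fixed and permeabilized. Alpha-tubulin immunofluorescence was imaged by high-content microscopy, with bidirectional fitting against DMSO and taxol as positive control.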

[4] = APR_HepG2_P-H2AX_24hr: Apredica 24-hour HepG2 Assay for H2AX Phosphorylation (AID 2282920); settings: high-content imaging, actives raise or lower the signal
Procedure, shortened: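 HepG2 human liver cells were exposed for 24 hr to compounds at 0.39–200 uM in duplicate, with 0.5% v/v DMSO final. Fixed cells were immunostained for phospho-histone H2A.x plus Hoechst 33342, imaged by HCS fluorescence, and fitted bidirectionally against DMSO.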

[5] = APR_HepG2_StressKinase_72hr: Apredica 72-hour HepG2 Assay for Stress Kinase (AID 2282921); settings: HepG2 stress kinase (phospho-c-Jun) imaging, actives raise or lower the signal
Procedure, shortened: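 Fluorescence intensity of Cy3-tagged anti-phospho-c-Jun antibody, quantified per cell from Hoechst-defined nuclei across six images per well, served as the read-out following 72 h exposure (0.39–200 uM, 0.5% v/v DMSO).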

[6] = APR_HepG2_StressKinase_24hr: Apredica 24-hour HepG2 Assay for Stress Kinase (AID 2282922); settings: HepG2 stress kinase (phospho-c-Jun) imaging, actives raise or lower the signal
Procedure, shortened: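 HepG2 cells exposed 24 h to 0.39–200 uM compound in duplicate (0.5% v/v DMSO final). Cells fixed in 3.7% formaldehyde, permeabilized and immunostained for phospho-c-Jun; read by high-content fluorescence imaging, fitted bidirectionally against DMSO.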

[7] = APR_HepG2_p53Act_72hr: Apredica 72-hour HepG2 Assay for p53 Activation (AID 2282923); settings: high-content imaging, actives raise or lower the signal;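 note: average cellular p53 protein immunofluorescence intensity in HepG2 cells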
Procedure, shortened: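 HepG2 monolayers receive test compounds in duplicate at ten concentrations (0.39 through 200 uM) for 72 hr. They are then formaldehyde-fixed, antibody-labelled for p53, Hoechst-stained and imaged, with activity fitted bidirectionally versus DMSO.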

[8] = APR_HepG2_MitoMass_72hr: Apredica 72-hour HepG2 Assay for Mitochondrial Mass (AID 2282924); settings: high-content imaging, actives raise or lower the signal;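 note: MitoTracker Red CMXRos stain intensity per cell imaged as mitochondrial mass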
Procedure, shortened: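 HepG2 cells dosed 72 hr at 0.39–200 uM (0.5% DMSO), in duplicate. MitoTracker Red CMXRos 250 nM loaded 30 min before formaldehyde fixation; high-content fluorescence imaging, bidirectional fit versus DMSO.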

[9] = APR_HepG2_NuclearSize_72hr: Apredica 72-hour HepG2 Assay for Nuclear Size (AID 2282925); settings: high-content imaging, actives raise or lower the signal
Procedure, shortened: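 HepG2 cells dosed 72 h at 0.39–200 uM (10 concentrations, duplicate) in 0.5% v/v DMSO final. Fixed, Hoechst 33342-stained nuclei imaged; nuclear diameter measured by automated image analysis. Bidirectional fit versus DMSO.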

[10] = ATG_CRE_CIS: Attagene CIS-FACTORIAL HepG2 Assay for human cAMP Responsive Element (CRE) binding protein 3 (AID 2282926); settings: HepG2 CRE cis-reporter, Attagene multiplexed mRNA; actives raise or lower the signal
Procedure, shortened: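 HepG2 cells transiently transfected with a multiplexed reporter library (CRE-driven unit among them) were dosed for 24 h. Reporter mRNA was quantified by RT-PCR, fluorescent labelling, HpaI digestion and capillary electrophoresis, with bidirectional fitting against DMSO baseline.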

[11] = molecular target: CCAAT/enhancer-binding protein beta (Homo sapiens) (UniProt P17676); test: ATG_C_EBP_CIS: Attagene CIS-FACTORIAL HepG2 Assay for human CCAAT/Enhancer Binding Protein (C/EBP) beta (AID 2282927); settings: HepG2 Attagene cis-factorial transcription factor reporter; actives raise or lower the signal
Chain of CCAAT/enhancer-binding protein beta (Homo sapiens) (P17676 whole entry, looked up): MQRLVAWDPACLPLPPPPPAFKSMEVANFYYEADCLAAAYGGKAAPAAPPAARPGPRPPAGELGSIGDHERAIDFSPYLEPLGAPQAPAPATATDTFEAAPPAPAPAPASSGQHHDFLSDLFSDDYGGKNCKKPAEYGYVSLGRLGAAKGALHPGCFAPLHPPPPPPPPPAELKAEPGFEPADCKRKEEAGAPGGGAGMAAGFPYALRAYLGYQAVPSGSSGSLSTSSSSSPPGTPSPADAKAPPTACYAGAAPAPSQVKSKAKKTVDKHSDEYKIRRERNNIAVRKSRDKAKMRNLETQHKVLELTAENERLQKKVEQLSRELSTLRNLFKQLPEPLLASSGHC
Procedure, shortened: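 HepG2, transient MRTU transfection, 24 h treatment. RT-PCR plus CE fluorescence; DMSO negative control, bidirectional fit.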

[12] = ATG_DR4_LXR_CIS: Attagene CIS-FACTORIAL HepG2 Assay for human Liver X Receptor (LXR), DR4 submotif (AID 2282929); settings: HepG2 Attagene DR4 cis-reporter, mRNA transcription; actives raise or lower the signal
Procedure, shortened: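 Fluorescence intensity of labelled reporter cDNA fragments, separated by capillary electrophoresis, gives the signal. HepG2 cells bearing cis-regulated reporter constructs were treated 24 h; activity fitted bidirectionally relative to DMSO negative control.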

[13] = molecular target: Aryl hydrocarbon receptor (Homo sapiens) (UniProt P35869); test: ATG_Ahr_CIS: Attagene CIS-FACTORIAL HepG2 Assay for human Aryl Hydrocarbon Receptor (Ahr) (AID 2282930); settings: HepG2 AhR cis-factorial reporter transcription; actives raise or lower the signal
Chain of Aryl hydrocarbon receptor (Homo sapiens) (P35869 whole entry, looked up): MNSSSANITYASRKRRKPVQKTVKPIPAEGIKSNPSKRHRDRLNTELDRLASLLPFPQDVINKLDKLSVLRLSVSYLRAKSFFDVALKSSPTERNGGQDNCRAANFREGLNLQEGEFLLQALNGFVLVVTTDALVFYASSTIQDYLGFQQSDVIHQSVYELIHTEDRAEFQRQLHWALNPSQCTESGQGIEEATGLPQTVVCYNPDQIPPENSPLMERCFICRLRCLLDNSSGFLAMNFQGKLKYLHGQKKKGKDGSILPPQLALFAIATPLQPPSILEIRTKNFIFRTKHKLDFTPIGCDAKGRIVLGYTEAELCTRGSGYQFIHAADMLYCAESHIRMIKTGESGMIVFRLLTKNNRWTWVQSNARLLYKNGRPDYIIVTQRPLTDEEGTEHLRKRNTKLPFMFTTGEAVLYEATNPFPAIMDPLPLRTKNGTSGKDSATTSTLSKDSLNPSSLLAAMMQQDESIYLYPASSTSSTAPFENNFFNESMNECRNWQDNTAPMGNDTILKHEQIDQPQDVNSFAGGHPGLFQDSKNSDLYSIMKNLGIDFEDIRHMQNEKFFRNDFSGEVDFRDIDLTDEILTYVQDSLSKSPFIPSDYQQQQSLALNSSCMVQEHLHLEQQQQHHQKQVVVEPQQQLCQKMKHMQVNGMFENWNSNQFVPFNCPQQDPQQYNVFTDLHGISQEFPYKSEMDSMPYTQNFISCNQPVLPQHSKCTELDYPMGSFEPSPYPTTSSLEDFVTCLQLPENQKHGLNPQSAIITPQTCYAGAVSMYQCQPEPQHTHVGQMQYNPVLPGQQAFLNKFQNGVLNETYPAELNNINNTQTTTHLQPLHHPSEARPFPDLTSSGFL
Procedure, shortened: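 Endogenous factor activity is tracked through cis-promoter reporter units transfected into HepG2 cells. Transcript levels at 24 h are read by fluorescent RT-PCR and capillary electrophoresis, with activity in either direction scored relative to DMSO.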

[14] = ATG_AP_1_CIS: Attagene CIS-FACTORIAL HepG2 Assay for human Activator Protein 1 (AP-1) (AID 2282931); settings: HepG2 Attagene cis-factorial AP-1 reporter mRNA; actives raise or lower the signal
Procedure, shortened: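 Multiplexed HepG2 reporter assay, 24 h dosing. mRNA induction detected by RT-PCR plus capillary electrophoresis. Activity fitted in both directions against DMSO.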

[15] = ATG_AP_2_CIS: Attagene CIS-FACTORIAL HepG2 Assay for human Activator Protein 2 (AP-2) (AID 2282932); settings: HepG2 AP-2 cis-reporter, Attagene transcription factor profiling; actives raise or lower the signal
Procedure, shortened: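 Multiplexed mRNA reporter assay in HepG2: cis-regulated units report endogenous factor activity after 24 h treatment. Fluorescence from capillary electrophoresis of RT-PCR products gives the signal, with DMSO as baseline.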

[16] = ATG_BRE_CIS: Attagene CIS-FACTORIAL HepG2 Assay for human Bone Morphogenetic Protein (BMP) Response Element (BRE) (AID 2282933); settings: HepG2 BMP response element reporter, Attagene transcription factor profiling; actives raise or lower the signal
Procedure, shortened: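 Fluorescence-labelled reporter cDNA fragments, separated by capillary electrophoresis, gave the signal for this component of a 52-readout multiplex. HepG2 cells were transfected, exposed to chemicals for 24 h, and compared with DMSO using bidirectional fitting.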

[17] = molecular target: Retinoic acid receptor alpha (Homo sapiens) (UniProt P10276); test: ATG_DR5_RAR_CIS: Attagene CIS-FACTORIAL HepG2 Assay for human Retinoic Acid Receptor Alpha (RARE), DR5 submotif (AID 2282934); settings: HepG2 Attagene cis-factorial RARE DR5 reporter, mRNA; actives raise or lower the signal
Chain of Retinoic acid receptor alpha (Homo sapiens) (P10276 whole entry, looked up): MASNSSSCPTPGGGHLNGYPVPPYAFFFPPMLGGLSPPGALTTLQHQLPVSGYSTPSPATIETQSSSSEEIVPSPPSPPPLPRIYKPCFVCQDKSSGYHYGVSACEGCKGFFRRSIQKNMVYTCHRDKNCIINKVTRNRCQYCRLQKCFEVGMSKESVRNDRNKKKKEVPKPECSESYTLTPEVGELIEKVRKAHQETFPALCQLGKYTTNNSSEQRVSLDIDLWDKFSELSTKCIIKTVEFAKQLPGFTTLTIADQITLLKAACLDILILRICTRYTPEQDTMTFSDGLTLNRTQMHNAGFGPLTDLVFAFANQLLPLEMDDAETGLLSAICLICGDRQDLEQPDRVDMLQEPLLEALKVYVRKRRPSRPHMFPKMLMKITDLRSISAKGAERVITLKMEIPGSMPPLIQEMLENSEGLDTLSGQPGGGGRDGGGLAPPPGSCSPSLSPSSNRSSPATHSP
Procedure, shortened: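 After 24 h of chemical exposure, transiently transfected HepG2 cells were lysed for total RNA; the DR5-regulated reporter transcript was quantified via RT-PCR and capillary electrophoresis, with activity fitted bidirectionally against DMSO.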

[18] = molecular target: Transcription factor E2F1 (Homo sapiens) (UniProt Q01094); test: ATG_E2F_CIS: Attagene CIS-FACTORIAL HepG2 Assay for human E2F Transcription Factor 1 (AID 2282935); settings: HepG2 Attagene cis-reporter, E2F reporter RNA transcripts; actives raise or lower the signal
Chain of Transcription factor E2F1 (Homo sapiens) (Q01094 whole entry, looked up): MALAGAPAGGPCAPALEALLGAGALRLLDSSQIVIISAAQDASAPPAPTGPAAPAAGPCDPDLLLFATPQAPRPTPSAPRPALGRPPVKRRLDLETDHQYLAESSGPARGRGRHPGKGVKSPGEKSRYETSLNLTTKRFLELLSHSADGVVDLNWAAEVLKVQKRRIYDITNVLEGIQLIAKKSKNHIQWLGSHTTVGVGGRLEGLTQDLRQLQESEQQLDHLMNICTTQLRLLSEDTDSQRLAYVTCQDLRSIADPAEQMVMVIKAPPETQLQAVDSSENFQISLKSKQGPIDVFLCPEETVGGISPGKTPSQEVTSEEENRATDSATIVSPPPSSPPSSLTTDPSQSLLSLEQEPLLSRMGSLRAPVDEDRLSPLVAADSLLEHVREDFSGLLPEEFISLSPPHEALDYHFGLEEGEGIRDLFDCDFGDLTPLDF
Procedure, shortened: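 Measures reporter transcript levels via RT-PCR with capillary electrophoresis detection in HepG2 cells harboring cis-regulated reporter units; 24 h post-dose; bidirectional curve fitting with DMSO as baseline.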

[19] = ATG_CMV_CIS: Attagene CIS-FACTORIAL HepG2 Assay for human CMV (Internal Marker) (AID 2282928); settings: HepG2 CMV promoter reporter, transcription factor profiling; actives raise or lower the signal;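 note: endpoint acts as a background internal control marker rather than a target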
Procedure, shortened: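 After transient transfection of HepG2 with reporter transcription units driven by cis-regulatory promoters, cells receive test chemical for 24 h. Labeled reporter amplicons, digested with HpaI, are sized and quantified by capillary electrophoresis against DMSO.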

Measured: AC50

CCCOC(=O)c1ccc(C(=O)OCCC)nc1
not listed: [19]
inactive: all other assays above

COC(=O)CSc1cc(N=c2sc(=O)n3n2CCCC3)c(F)cc1Cl
not listed: [11] | [17]
inactive: all other assays above

CCOC(=O)C(C)Oc1ccc(Oc2nc3ccc(Cl)cc3o2)cc1 (stereo not drawn)
not listed: [19]
inactive: all other assays above

C=CCOC(Cn1ccnc1)c1ccc(Cl)cc1Cl (stereo not drawn)
active: [2] 78.5 µM | [3] 43.1 µM | [10] 12.9 µM | [12] 76.1 µM | [14] 50 µM | [15] 50 µM | [16] 33.7 µM
not listed: [11] | [17] | [19]
inactive: all other assays above

COC(=O)c1ccc(CNS(C)(=O)=O)cc1S(=O)(=O)NC(=O)Nc1nc(OC)cc(OC)n1
not listed: [15] | [19]
inactive: all other assays above

Oc1ccc(C(c2ccc(O)cc2)C(Cl)(Cl)Cl)cc1
active: [2] 85.6 µM
not listed: [11] | [15] | [17]
inactive: all other assays above

c1ccc2[nH]c(-c3cscn3)nc2c1
inactive: [1] | [2] | [3] | [4] | [5] | [6] | [8] | [9] | [10] | [19] | [12] | [14] | [16] | [17] | [18]
active: [12] 32.1 µM
